Source: PubChem BioAssay
Activity calls are given as the source filed them.

Columns and labels:
Albumin (Bos taurus) = Albumin (Bos taurus) (UniProt P02769); test: compounds binding labelled BSA control protein – biochemical, small-molecule microarray, Alexa647 label, 635/667 nm fluorescence, artefact control for SMM control protein annotation, profiling panel (AID 1118); details: BSA-A647 binding, fluorescence 635 nm, higher = more signal;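 further: score merges 667 nm emission intensity and signal-to-noise per printed compound spot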
Sequence of Albumin (Bos taurus) (P02769 whole entry, looked up): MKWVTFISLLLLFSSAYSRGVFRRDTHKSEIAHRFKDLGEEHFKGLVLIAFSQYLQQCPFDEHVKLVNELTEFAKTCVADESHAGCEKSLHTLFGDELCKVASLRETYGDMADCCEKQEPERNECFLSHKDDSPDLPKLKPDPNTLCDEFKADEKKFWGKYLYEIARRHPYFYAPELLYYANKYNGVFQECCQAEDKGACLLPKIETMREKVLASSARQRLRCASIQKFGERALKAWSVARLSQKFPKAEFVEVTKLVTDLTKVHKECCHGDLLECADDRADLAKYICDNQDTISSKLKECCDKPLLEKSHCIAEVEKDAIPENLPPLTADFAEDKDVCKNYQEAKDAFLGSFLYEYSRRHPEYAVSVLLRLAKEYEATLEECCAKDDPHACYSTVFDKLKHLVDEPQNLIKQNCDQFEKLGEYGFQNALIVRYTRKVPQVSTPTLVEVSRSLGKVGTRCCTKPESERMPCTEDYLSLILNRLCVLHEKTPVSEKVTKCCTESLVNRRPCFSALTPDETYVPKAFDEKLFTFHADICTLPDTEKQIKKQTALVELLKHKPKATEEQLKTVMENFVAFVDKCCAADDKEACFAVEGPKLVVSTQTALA

[1] = probe aXIP binding to arrayed compounds – biochemical, NeuroSMM set, 635/667 nm fluorescence, primary screen (AID 1119); details: small-molecule microarray, higher = more signal, called active from +8 up or from −8 down;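 further: probe is the protein aXip251-270 applied at 1 µg/mL to compound-printed slides; binding of probe to printed compounds measured as 667 nm fluorescence plus signal to noise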
[2] = probe aNOTCH3 binding on compound microarray – biochemical, small-molecule microarray, 635/667 nm fluorescence, primary screen (AID 1120); details: higher = more signal;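 further: probe is a biotin-tagged antibody raised against NOTCH3 rather than NOTCH3 protein; score merges spot fluorescence near 667 nm with spot signal to noise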
[3] = probe aNOTCH2 binding on compound microarray – biochemical, small-molecule microarray, 635/667 nm fluorescence, primary screen (AID 1121); details: higher = more signal;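 further: score merges feature fluorescence read at 667 nm with its signal to noise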
[4] = molecular target: Carbonic anhydrase 2 (Homo sapiens) (UniProt P00918); test: compounds binding carbonic anhydrase 2 – biochemical, small-molecule microarray, Alexa647-labelled CAII, profiling panel (AID 1122); details: CAII-A647 binding fluorescence, higher = more signal
[5] = COS7 lysate on small-molecule microarray, probe aHis, 635 nm (AID 1123); details: COS7 cell lysate, fluorescence, higher = more signal;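 further: z-score combines 667nm fluorescence intensity with signal-to-noise per printed compound spot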
[6] = probe aLAP1 signal on lysate-treated microarray – cell lysate, small-molecule microarray, COS7 lysate, primary screen (AID 1124); details: probe aLAP1, fluorescence, higher = more signal;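 further: lysate comes from COS7 cells expressing LAP1 and is applied at 0.3 µg/mL; score merges spot fluorescence near 667 nm with signal-to-noise over triplicate slides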
Sam68 (KHDRBS1) = test: compounds binding KHDRBS1 protein – biochemical, small-molecule microarray, 635 nm fluorescence, primary screen (AID 1125); details: higher = more signal;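 further: score merges 667 nm channel intensity with signal to noise over triplicate slides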
[7] = test system: Chordin-like protein 2 (CHRDL2); test: compounds binding chordin-like 2 – biochemical, small-molecule microarray, 635 nm fluorescence, primary screen (AID 1126); details: fluorescence 635 nm, higher = more signal;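 further: printed compound slides probed with Chrdl2 protein at 4 µg/mL for 1 h at 4 C; score merges 667 nm emission intensity with signal to noise over three replicate slides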
[8] = molecular target: Concanavalin-A (Canavalia ensiformis) (UniProt P02866); test: compounds binding concanavalin A lectin – biochemical, small-molecule microarray, Alexa647 label, 635 nm, artefact control for SMM control protein annotation, primary screen (AID 1127); details: ConA-A647 binding fluorescence, higher = more signal;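 further: z combines 667 nm emission intensity with signal-to-noise across three replicate slides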
Sequence of Concanavalin-A (Canavalia ensiformis) (P02866 whole entry, looked up): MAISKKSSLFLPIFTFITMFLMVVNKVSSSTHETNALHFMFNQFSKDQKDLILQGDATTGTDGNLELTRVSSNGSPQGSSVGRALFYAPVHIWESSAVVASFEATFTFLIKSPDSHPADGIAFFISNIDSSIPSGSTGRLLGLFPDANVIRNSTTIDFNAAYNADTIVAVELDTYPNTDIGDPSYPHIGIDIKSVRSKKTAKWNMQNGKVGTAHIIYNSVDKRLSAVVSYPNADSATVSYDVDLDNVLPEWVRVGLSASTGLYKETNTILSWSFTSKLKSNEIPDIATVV

[9] = compounds binding Alexa647 anti-His antibody – biochemical, small-molecule microarray, 635 nm fluorescence, artefact control for SMM control protein annotation, primary screen (AID 1128); details: higher = more signal;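 further: score merges feature fluorescence with signal-to-noise for each printed compound spot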
[10] = test system: Human papillomavirus type 1a E7 protein (residues 1-88); test: HPV1a E7 small-molecule binders, primary screen, biochemical, small-molecule microarray, residues 1-88, 635 nm (AID 1129); details: small-molecule microarray binding, fluorescence 635 nm; higher = more signal
[11] = molecular target: Focal adhesion kinase 1 (Homo sapiens) (UniProt Q05397); test: PTK2 protein binding on printed compound slides – biochemical, small-molecule microarray, 635/667 nm fluorescence, BSA, DTT, primary screen (AID 1130); details: 635 nm fluorescence, higher = more signal;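 further: composite of spot emission at 667 nm and signal to noise over triplicate slides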
Sequence of Focal adhesion kinase 1 (Homo sapiens) (Q05397 whole entry, looked up): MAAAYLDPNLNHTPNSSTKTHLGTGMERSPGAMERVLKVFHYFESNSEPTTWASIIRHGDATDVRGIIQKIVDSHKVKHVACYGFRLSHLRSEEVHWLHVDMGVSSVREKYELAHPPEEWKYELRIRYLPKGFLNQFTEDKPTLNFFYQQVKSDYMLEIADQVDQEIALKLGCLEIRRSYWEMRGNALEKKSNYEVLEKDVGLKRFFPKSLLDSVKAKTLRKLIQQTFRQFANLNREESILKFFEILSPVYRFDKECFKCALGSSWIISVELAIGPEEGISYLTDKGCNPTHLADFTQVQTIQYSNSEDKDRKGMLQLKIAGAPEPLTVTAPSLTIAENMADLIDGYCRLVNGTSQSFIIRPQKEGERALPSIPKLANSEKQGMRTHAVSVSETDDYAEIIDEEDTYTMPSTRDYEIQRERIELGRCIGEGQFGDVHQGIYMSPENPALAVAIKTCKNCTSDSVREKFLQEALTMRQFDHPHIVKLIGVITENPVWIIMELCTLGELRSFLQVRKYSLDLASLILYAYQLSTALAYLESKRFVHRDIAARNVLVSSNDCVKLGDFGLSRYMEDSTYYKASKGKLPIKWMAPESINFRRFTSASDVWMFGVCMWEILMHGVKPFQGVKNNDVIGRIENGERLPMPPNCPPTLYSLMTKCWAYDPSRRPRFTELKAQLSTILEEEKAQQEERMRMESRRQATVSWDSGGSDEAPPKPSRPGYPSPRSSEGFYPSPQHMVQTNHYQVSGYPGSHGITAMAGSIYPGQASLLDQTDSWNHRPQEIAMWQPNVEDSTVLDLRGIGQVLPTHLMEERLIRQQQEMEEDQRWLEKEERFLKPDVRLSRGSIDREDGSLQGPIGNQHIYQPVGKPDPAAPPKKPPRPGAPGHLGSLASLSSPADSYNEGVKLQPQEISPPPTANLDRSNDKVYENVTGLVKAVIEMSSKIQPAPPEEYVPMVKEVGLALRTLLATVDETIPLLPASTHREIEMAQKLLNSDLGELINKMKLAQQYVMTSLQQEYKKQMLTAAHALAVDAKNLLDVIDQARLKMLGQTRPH

[12] = test system: Fibrinogen (Alexa647-labelled); test: Alexa647-fibrinogen binding to printed small molecules – biochemical, small-molecule microarray, 635/667 nm fluorescence, artefact control for SMM control-protein annotation, profiling panel (AID 1131); details: fibrinogen-A647 binding fluorescence, higher = more signal;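 further: z-score merges 667 nm fluorescence with per-spot signal-to-noise over triplicate slides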
[13] = molecular target: Follistatin (Homo sapiens) (UniProt P19883); test: FST protein binding to printed compounds – biochemical, small-molecule microarray, 635/667 nm fluorescence, primary screen (AID 1132); details: 635 nm fluorescence, higher = more signal
Sequence of Follistatin (Homo sapiens) (P19883 whole entry, looked up): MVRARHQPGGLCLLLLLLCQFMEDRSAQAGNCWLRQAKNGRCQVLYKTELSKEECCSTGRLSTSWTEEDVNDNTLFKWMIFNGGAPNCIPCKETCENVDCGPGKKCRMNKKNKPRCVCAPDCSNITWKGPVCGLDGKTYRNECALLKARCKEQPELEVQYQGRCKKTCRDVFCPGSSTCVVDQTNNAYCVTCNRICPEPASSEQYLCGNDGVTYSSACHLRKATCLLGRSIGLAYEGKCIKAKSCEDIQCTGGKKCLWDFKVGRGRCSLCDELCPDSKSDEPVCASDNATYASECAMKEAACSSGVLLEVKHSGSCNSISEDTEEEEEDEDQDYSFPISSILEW

[14] = molecular target: Fibroblast growth factor 2 (Homo sapiens) (UniProt P09038); test: basic fibroblast growth factor binding to printed compounds – biochemical, small-molecule microarray, 635/667 nm fluorescence, primary screen (AID 1133); details: FGF2, fluorescence 635/667, higher = more signal
Sequence of Fibroblast growth factor 2 (Homo sapiens) (P09038 whole entry, looked up): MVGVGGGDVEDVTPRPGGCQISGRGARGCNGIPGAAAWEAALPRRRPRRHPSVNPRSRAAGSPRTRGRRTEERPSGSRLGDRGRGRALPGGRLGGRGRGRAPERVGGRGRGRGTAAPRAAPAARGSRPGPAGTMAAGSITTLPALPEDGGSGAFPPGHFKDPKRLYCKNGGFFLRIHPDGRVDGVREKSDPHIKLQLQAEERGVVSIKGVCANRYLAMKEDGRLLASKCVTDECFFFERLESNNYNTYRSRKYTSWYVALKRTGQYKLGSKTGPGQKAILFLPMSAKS

[15] = JC-1 mitochondrial potential readout, lung cancer cells – cell-based, A549, JC-1 fluorescence, basal, 24 h, 100 nL, profiling panel (AID 1138); details: higher = more signal;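 further: A549 lung adenocarcinoma cells under basal conditions with no added stimulus; test concentration not given here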
Lefty1 = Lefty1 protein binding to printed compounds – biochemical, small-molecule microarray, 635/667 nm fluorescence, primary screen (AID 1139); details: fluorescence 635/667, higher = more signal
[16] = test system: wheat germ agglutinin (Triticum aestivum), Alexa647-labelled; test: Alexa647-WGA lectin binding to printed small molecules – biochemical, small-molecule microarray, 635/667 nm fluorescence, artefact control for SMM control-protein annotation, profiling panel (AID 1140); details: WGA-A647 binding, 635 nm fluorescence, higher = more signal;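 further: score merges 667 nm feature emission with signal to noise over triplicate slides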
[17] = molecular target: Luciferin 4-monooxygenase (Photinus pyralis) (UniProt P08659); test: inhibition of purified Photinus pyralis luciferase – biochemical, luminescence, purified enzyme, 2006 set, primary screen (AID 1141); details: purified firefly luciferase, SteadyGlo luminescence, 30 min; higher = more signal, called active from +8 up or from −8 down;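 further: cell-free assay with purified firefly luciferase at 100 ng per well in PBS; test concentration not given here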
Sequence of Luciferin 4-monooxygenase (Photinus pyralis) (P08659 whole entry, looked up): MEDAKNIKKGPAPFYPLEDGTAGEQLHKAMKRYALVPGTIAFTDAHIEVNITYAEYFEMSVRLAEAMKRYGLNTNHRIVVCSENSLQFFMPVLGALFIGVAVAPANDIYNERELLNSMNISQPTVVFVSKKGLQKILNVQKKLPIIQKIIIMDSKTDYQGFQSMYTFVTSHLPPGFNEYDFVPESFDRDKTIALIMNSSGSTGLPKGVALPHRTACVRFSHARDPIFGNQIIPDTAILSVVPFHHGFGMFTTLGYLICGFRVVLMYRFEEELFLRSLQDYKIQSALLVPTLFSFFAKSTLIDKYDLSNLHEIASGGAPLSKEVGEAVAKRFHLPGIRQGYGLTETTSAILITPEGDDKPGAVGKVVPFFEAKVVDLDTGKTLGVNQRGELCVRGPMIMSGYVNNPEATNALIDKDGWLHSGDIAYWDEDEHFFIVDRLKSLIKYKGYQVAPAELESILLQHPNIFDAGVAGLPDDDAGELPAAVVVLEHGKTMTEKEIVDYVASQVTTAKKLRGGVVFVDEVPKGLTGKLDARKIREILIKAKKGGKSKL

Row | SMILES | composite z-score (Albumin (Bos taurus)) | composite Z-score [1] | composite z-score [2] | composite z-score [3] | composite z-score [4] | composite z-score [5] | composite z-score [6] | composite z-score (Sam68 (KHDRBS1)) | composite z-score [7] | composite z-score [8] | composite z-score [9] | composite z-score [10] | composite z-score [11] | composite z-score [12] | composite z-score [13] | composite z-score [14] | z-score [15] | composite z-score (Lefty1) | composite z-score [16] | z-score [17]
1 | COCCOC(=O)N1C(=O)[C@@]2(c3cc(C#CCCO)ccc31)[C@H](C(=O)Nc1nc3ccccc3s1)[C@H]1C(=O)O[C@H](c3ccccc3)[C@H](c3ccccc3)N1[C@@H]2c1ccccc1OCCO | 0.623 | 0.0088 (inactive) | 0.436 | 0.297 | 0.542 | 1.22 | 0.627 | 1.29 | 0.524 | 1.14 | 1.87 | 1.2 | 0.764 | 0.866 | 1.12 | 0.69 | -2.25 | 0.573 | 0.902 | -0.551 (inactive)
2 | COC(=O)[C@@]1(Cc2ccc(OC)cc2)[C@H]2c3cc(C(=O)N(C)C)n(Cc4ccc(Cl)c(C(F)(F)F)c4)c3C[C@H]2CN1C(=O)c1ccccc1 | 0.962 | 0.579 (inactive) | 0.406 | 0.29 | 0.377 | 2.65 | 0.0516 | 1.26 | -0.763 | 0.952 | 1.99 | 1.22 | 0.71 | 0.982 | 0.655 | -0.451 | 0.0187 | -0.68 | 1.22 | 1.65 (inactive)
3 | O=C1C=C(c2ccccc2)C(=O)c2ccc([C@H]3Oc4ccccc4S(=O)(=O)N4CCC[C@@H]34)cc21 | -0.878 | 0.159 (inactive) | -0.185 | -0.161 | -0.48 | -0.811 | -0.534 | -1.05 | 0.594 | -0.388 | -0.398 | -0.315 | -0.29 | -0.506 | 0.428 | -0.0096 | -1.69 | 0.203 | -0.0704 | -2.04 (inactive)
4 | COc1ccc([Si](C)(C)[C@H]2[C@H](CC(=O)N(CCO)Cc3ccccc3)O[C@@]3(C(=O)N(Cc4cccc(N5CCOC5=O)c4)c4ccccc43)[C@@H]2C)cc1 | -0.255 | 0.897 (inactive) | -0.0288 | -0.104 | 0.591 | 1.1 | 0.735 | 1.3 | 0.623 | 0.995 | 1.65 | 0.922 | 0.647 | 0.206 | 1.06 | 0.494 | -0.791 | 0.857 | 0.321 | 0.271 (inactive)
5 | COC(=O)[C@@]1(Cc2ccc(OC)cc2)[C@H]2c3cc(C(=O)N4CCCC4)n(Cc4cccc5ccccc45)c3C[C@H]2CN1C(=O)c1ccccc1 | 1.02 | -0.115 (inactive) | 0.137 | 0.377 | 0.757 | 2.55 | 0.592 | 0.462 | -0.133 | 0.686 | 1.57 | 1.2 | 0.164 | 0.704 | 0.36 | -0.247 | 1.07 | -0.245 | 0.396 | 1.31 (inactive)
6 | COCCCNC(=O)[C@@]1(Cc2ccccc2N=[N+]=[N-])COC(c2ccc(OCCCO)cc2)=N1 | 0.538 | 0.889 (inactive) | 0.125 | -0.0928 | 0.31 | 2.27 | 0.398 | 1.05 | -0.938 | 1.1 | 1.47 | 1.22 | 0.614 | 0.967 | 0.773 | -0.186 | 0.961 | -0.351 | 0.976 | -2.1 (inactive)
7 | NC(=O)N1C(=O)C2C(C1=O)C1C=C(CCCO)C2C(c2cccs2)N1Cc1cccc(OC(F)(F)F)c1 (stereo not given) | 0.729 | -0.182 (inactive) | -0.023 | -0.0534 | 0.583 | 0.789 | -0.0259 | 1.07 | -0.0665 | 0.434 | 2.83 | 0.416 | 0.192 | 0.692 | 0.82 | -0.0701 | 0.928 | 0.672 | 0.438 | -0.929 (inactive)
8 | CC(C)[Si](C#C[Si](C(C)C)(C(C)C)C(C)C)(O[C@H](C)c1cn([C@H](CO)Cc2ccccc2)nn1)C(C)C | 0.544 | -0.397 (inactive) | -0.0699 | -0.145 | 0.0728 | 0.713 | -0.268 | 0.193 | 0.498 | 1.03 | 0.0517 | 0.209 | 0.21 | 0.259 | -0.093 | 0.288 | 0.476 | 0.412 | 0.141 | -1.03 (inactive)
9 | CCOC(=O)C[C@H]1[C@H](OC(=O)c2cc3ccccc3oc2=O)[C@@H](NC(=O)Cc2ccc(OC)cc2)c2cc(OCCCO)ccc2N1C(=O)c1ccc2ccccc2n1 | -0.116 | -0.431 (inactive) | -0.152 | -0.0666 | 0.353 | 0.303 | 0.096 | 0.206 | 0.583 | 0.0304 | 1.37 | 0.649 | 0.199 | 0.122 | 0.93 | 0.956 | -0.013 | 0.838 | 0.0863 | 0.0113 (inactive)
10 | CC(C)N1CC=CC23O[C@@H]4C=CCOC(=O)[C@@H]4[C@H]2C(=O)N(CCCO)[C@@H]3C1=O (stereo not given in full) | 1.05 | 2.17 (inactive) | -0.145 | -0.118 | 0.863 | 2.76 | 0.633 | 0.234 | -0.73 | 0.234 | 1.59 | 0.672 | 1.01 | -1.14 | -0.0511 | -0.849 | -0.384 | -0.133 | -0.17 | -3.85 (inactive)
11 | CN1C(=O)C2C=CC(C(O)c3ccc(F)cc3)N(Nc3ccccc3)C2C1=O (stereo not given) | 0.884 | 0.21 (inactive) | 0.0562 | -0.14 | 0.721 | 1.64 | -0.481 | 0.57 | -0.623 | 0.808 | 2.27 | 1.14 | 1.04 | 0.802 | 0.576 | -0.319 | -0.575 | 0.253 | 0.0088 | -0.112 (inactive)
